Assay outcomes as filed in PubChem.
A selection: hits, their analogues and other compounds. The true share with any hit is near 2.3%.
A549 viability = Nrf2 qHTS screen for inhibitors: counterscreen for cytotoxicity; 390,000 tested, 0.16% active; Potency, µM (doses to about 46 µM), inactives show top-dose activity change, negative = cytotoxicity, hits mostly inhibitors; A549 ARE-Fluc cells, CellTiter-Fluor viability, 18-24 h; further: potency means the concentration at half of the fitted maximal effect; on the % scale 0 is the no-effect control and ±100 the full control effect
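A549 ARE-Fluc cells in 5% FBS OPTI-MEM, 5000 cells/well, rested 2 h then exposed to compounds in concentration-response for 18-24 h at 37 °C. Viability by CellTiter-Fluor fluorescence (Ex 405/Em 525) after 30 min; luciferase luminescence (BugLite, 15 min, RT) read afterwards.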
Nrf2 ARE act = qHTS of Nrf2 Activators; 410,000 tested, 0.31% active; AID 624171, 2012; Potency, µM (series often up to 46.1 µM), without a hit: top-dose activation, most hits filed as activators; AREc32 ARE-luciferase reporter (MCF7-derived line), luminescence, 24 h; further: potency means the concentration at half of the fitted maximal effect; % of control where 0% means no effect; nearly all actives have a fitted effect of over 65% in size
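Quantitative high-throughput format: AREc32 reporter cells, 1000 per well, received compound by pin transfer and were incubated 24 hr at 37 deg C, 5% CO2, before Steady-Glo luminescence detection.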
Nrf2 inh = Nrf2 qHTS screen for inhibitors. A549 ARE-Fluc reporter, luciferase luminescence, 18-24 h. 360,000 tested, 2.1% active. Potency, µM (series often up to 46 µM), for the others: at the top dose activity change, negative = inhibition, usual class: inhibitors; further: potency means the concentration at half of the fitted maximal effect; on the % scale 0 is the no-effect control and ±100 the full control effect; nearly all actives have a fitted effect of over 60% in size
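Cells were seeded and rested 2 h, then exposed to compounds for 18-24 h. CellTiter-Fluor was read first as a viability measure. BugLite was added 15 min before the final luminescent read of ARE-luciferase activity in A549 cells.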
Mito fusion yeast = qHTS Assay for Small Molecule Inhibitors of Mitochondrial Division or Activators of Mitochondrial Fusion; S. cerevisiae fusion-defective mutant growth rescue, CellTiterGlo 48 h; Potency, µM (doses to about 46.1 µM), for inactives: top-dose growth rescue (activation), most hits filed as activators; 320,000 tested, 0.23% active; AID 485298, 2010; further: potency means the concentration at half of the fitted maximal effect; % of control where 0% means no effect; nearly all actives have a fitted effect of over 45% in size
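Compounds are tested for their ability to restore growth of mitochondrial fusion-defective yeast strains at non-permissive 37C in YPEG medium over 48 hours. Viability is quantified by luciferase luminescence.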
miR-21 reporter = qHTS Assay for Modulators of miRNAs and/orActivators of miR-21; HeLa miR-21 FLuc reporter, luciferase, 48 h; Potency, µM (titrated, usually from 38.3 µM), inactives show at the top dose activity change, positive = activation, most hits filed as activators; 340,000 tested, under 10 active; AID 2288, 2010;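 further: % of control where 0% means no effect; miR-21 action dims this reporter so a rising signal means less miR-21 action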
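HeLa miR-21-FLuc reporter line, endogenous miR-21; 2000 cells/well in DMEM/10% FBS; compound titration up to ~40uM final, 48 h, 37 degree Celsius; luciferase detection reagent, 15 min lysis, CCD luminescence.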
* marks the source's active call; other numbers are inactive results; ? = inconclusive; / = no result shown; [ ] = dose if it differs, or a comment. The call rests on the fitted dose curve; in most records, active means well fitted curve in the direction sought with a large enough effect; inconclusive means small, poorly fitted or top-dose-only effect, or another doubt; inactive means no such curve, though single readings can be large; an effect the other way counts as inactive or inconclusive.

SMILES | A549 viability | Nrf2 ARE act | Nrf2 inh | Mito fusion yeast | miR-21 reporter
CC(=O)c1ccc(NC(=O)COc2ccccc2-c2nc(-c3ccc(C)cc3)no2)cc1 | -17% | 6% | 26µM* | / | ?
O=C(Nc1nc(-c2ccccc2)cs1)c1cccc([N+](=O)[O-])c1 | -24% | 5% | 8.2µM* | 0% | -2%
COc1ccccc1NS(=O)(=O)c1ccc2oc(SC)nc2c1 | 1% | 4% | 21µM* | 17% | 4%
Cc1nn(Cc2c(F)c(F)c(F)c(F)c2F)c(C)c1NC(=O)c1ccc(COc2ccc(Cl)cc2Cl)o1 | -9% | 0% | 16µM* | ? | 21%
COc1cc(CNc2nnnn2C)ccc1OCc1ccc(F)cc1Cl | 2% | 3% | -10% | 6% | -14%
Cc1cccc(NC(=O)CSc2nc3ccccc3nc2N2CCC(C)CC2)c1 | -12% | -1% | ? | / | 28%
CC(=O)N1CCN(S(=O)(=O)c2cccc(C(=O)OCc3ccc(C(C)(C)C)cc3)c2)CC1 | -13% | 0% | 23µM* | 17% | /
Cc1ccc(OCC(=O)Nc2ccncc2)cc1 | 4% | -1% | ? | 1% | -6%
c1ccc(-c2csc3ncnc(NCCN4CCOCC4)c23)cc1 | -18% | 0% | 15µM* | -28% | 25%
CCOc1ccc(NS(=O)(=O)c2ccc(NC(=O)c3ccccc3C(=O)O)cc2)cc1 | 1% | 0% | -8% | / | /
O=C(NCC(c1cccs1)N1CCOCC1)c1ccccc1NS(=O)(=O)c1ccc(Cl)c([N+](=O)[O-])c1 (stereo not drawn) | 1% | 27% | ? | -8% | 23%
Cc1ccc(C(=O)CSc2nnc(CNc3ccc(C)cc3C)n2Cc2ccco2)cc1 | ? | 0% | 23µM* | 9% | -2%
Cc1cc(C)c2[nH]c(=O)c(CN(Cc3nnnn3C3CCCC3)C3CCCCC3)cc2c1 | 3% | 0% | 4% | -1% | -1%
Cc1ccc(S(=O)(=O)/N=C2\C=C(Nc3cccc(C(=O)O)c3)C(=O)c3ccccc32)cc1 | -8% | -2% | 4% | -11% | 29%
Cc1c(C#N)c(NC(=O)CCl)n(Cc2cccs2)c1C | ? | ? | 15µM* | 4% | ?
CCc1ccc(C(=O)NC(Cc2c[nH]c3ccccc23)C(=O)OCC(=O)c2ccc(Br)cc2)cc1 (stereo not drawn) | 6% | 3% | / | / | 3%
CC1(C)CC(=O)C2=C(C1)N=C1c3ccccc3C(=O)C1C2c1ccc(Cl)cc1 (stereo not drawn) | 26µM* | 0% | 26µM* | 16% | 21%
CC(C)(C)c1ccc(S(=O)(=O)N2CCC(c3nc4ccc(Cl)cc4[nH]3)CC2)cc1 | ? | 4% | 16µM* | ? | 14%
CCc1ccc(NC(=O)CC2C(=O)N(c3ccc(OC)cc3)C(=O)N2Cc2ccc(OC)cc2)cc1 (stereo not drawn) | -6% | 1% | 14% | / | 0%
CCn1cc(C(=O)N2CCN(c3cccc(Cl)c3)CC2)c(=O)c2cc(S(=O)(=O)N3CCC(C)CC3)ccc21 | -4% | 0% | 21µM* | / | 19%
O=C(NNc1nc(-c2ccc(F)cc2)cs1)c1ccccc1 | ? | -1% | 15µM* | 0% | ?
CCc1ccccc1N(C)C(=O)c1cc2c(s1)-c1c(C)cccc1OC2 | 7% | 6% | -11% | / | -19%
O=c1cc(-c2ccccc2)n2c(SCc3ccccc3Cl)nnc2[nH]1 | -2% | -1% | / | / | 1%
CS(=O)(=O)N1CCc2cc(-c3csc(NC(=O)Cc4ccccc4)n3)ccc21 | -19% | 3% | 21µM* | 14% | ?
C/C(=N\NC(=O)c1ccc(F)cc1)c1ccccn1 | ? | 1% | ? | -47% | -18%
CC(Oc1ccc(F)cc1)C(=O)Nc1nc(-c2ccccn2)cs1 (stereo not drawn) | ? | 9% | 21µM* | ? | /
CCCc1cc(-c2ccc(O)c(OCC)c2)c(C#N)c(N)n1 | -9% | 5% | 4% | 23% | -8%
CCOc1ccc(C(=O)NCC(c2ccco2)S(=O)(=O)c2cccs2)cc1 (stereo not drawn) | 0% | 6% | / | / | 1%
O=C(Nc1ccc(N2CCN(C(=O)c3ccco3)CC2)c(Cl)c1)c1cc2ccccc2o1 | ? | 0% | 18µM* | -1% | ?
